Reference: PubChem BioAssay AID585 (National Center for Advancing Translational Sciences (NCATS), 2007)
The campaign covered roughly 71,000 compounds. About 1,300 (1.8%) were called active. The list comes from a sample in which actives are over-represented; it also holds similar structures and randomly drawn compounds. A call without a number means that no potency is given here. Unmarked numbers belong to inactive results. The call rests on the fitted dose curve.
Potency means the concentration at half of the fitted maximal effect.

What follows are molecules tested against Beta-lactamase (Escherichia coli (strain K12)) (UniProt P00811) (assay: Promiscuous and Specific Inhibitors of AmpC Beta-Lactamase (assay without detergent)). Settings: AmpC nitrocefin hydrolysis, absorbance 480 nm, no detergent; series mostly up to 28.7 µM.
Beta-lactamase (Escherichia coli (strain K12)), sequence (P00811 whole entry, looked up): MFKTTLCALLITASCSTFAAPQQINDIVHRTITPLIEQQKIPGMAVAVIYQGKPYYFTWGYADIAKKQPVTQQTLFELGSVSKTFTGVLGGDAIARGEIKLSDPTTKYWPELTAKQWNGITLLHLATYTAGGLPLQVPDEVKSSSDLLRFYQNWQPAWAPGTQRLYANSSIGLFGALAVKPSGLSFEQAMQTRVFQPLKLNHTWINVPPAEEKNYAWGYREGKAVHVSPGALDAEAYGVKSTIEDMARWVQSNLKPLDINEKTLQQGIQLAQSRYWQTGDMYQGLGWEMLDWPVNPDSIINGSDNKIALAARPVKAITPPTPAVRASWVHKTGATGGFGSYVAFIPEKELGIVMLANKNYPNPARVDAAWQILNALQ
Protocol: NIH Molecular Libraries Screening Centers Network [MLSCN]
NIH Chemical Genomics Center [NCGC]
PI Name: Shoichet, Brian K.
This aggregation profiling approach exploits the sensitivity of aggregate formation to detergent. Inhibition of b-lactamase is measured in the presence and absence of 0.01% Triton X-100. See Pubchem assay "Promiscuous and Specific Inhibitors of AmpC Beta-Lactamase (assay with detergent)" for related screen. Compounds that inhibit only in the absence of detergent are considered likely promiscuous aggregators.
A screen of 1,030 compounds was performed in Brian Shoichet's lab in 96-well format. AmpC activity was measured by following the absorbance at 480 nm. Nitrocefin is a chromogenic substrate: while nitrocefin is yellow (lmax 390 nm), the product of its hydrolysis is red (lmax 486 nm, 17,000 M-1). AmpC beta lactamase was provided by Brian Shoichet and Brian Feng, UCSF.
NCGC Assay Protocol Summary:
20 mM phosphate buffer, pH 7.0
Triton X-100: No Detergent screen: 0.0001%, Detergent screen: 0.01%.
Buffer in columns 3 and 4 as negative control (no enzyme).
5.3 nM AmpC in columns 1, 2, 5-48. Titration of UCSF compound 9 control (from 10 mM, then 1:2) pin-transferred to column 2. Column 1 is neutral (100% activity).
Six uL of reagents were dispensed to 1536-well Greiner black clear bottom plates. Compounds and controls (23 nL) were transferred via Kalypsys PinTool. The plates were incubated for 15 min at room temperature, and then 2 uL of 800 uM solution of nitrocefin was added to start the reaction. The plates were immediately transferred to and read every 20 seconds for 4 min on ViewLux (Perkin-Elmer) High-throughput CCD imager using 480 nm absorbance protocol. During dispense, reagent bottles were kept submerged into 4 deg C water bath.
Keywords: NIH Roadmap, MLSCN, MLI, MLSMR, qHTS, NCGC, AmpC Beta-Lactamase, Aggregation.
With `Cc1cccc(CSc2nnc(Cn3c(=O)sc4ccccc43)n2C)c1` the Potency was “inactive”.
`COc1ccccc1N1CCN(C(=O)c2cc3c(-c4ccc(Cl)cc4)nn(C)c3s2)CC1` was tested, and the Potency was “inactive”.
With `COc1ccc2c(c1)OC(O)(C(F)(F)C(F)F)CC2=O` (stereo not given) the Potency was “inactive”.
In the case of `O=C(NCc1ccco1)c1cc(-c2cccnc2)nc2ccc(Cl)cc12`, the Potency is reported as “inactive”.
With `COc1ccc(CC(=O)Nc2ccc(-c3nnc(-c4ccccc4)o3)cc2)cc1` the Potency was “inactive”.
With `Cc1ccccc1CSc1nnc(Cn2c(=O)sc3ccccc32)n1C` the Potency was “inactive”.
With `Cc1ccc(OCC(=O)Nc2ccc(-c3nnc(-c4ccco4)o3)cc2)cc1` the Potency was “inactive”.
For `CS(=O)(=O)N1CCC2(CC1)CN(Cc1cc(C(F)(F)F)cc(C(F)(F)F)c1)C2`, the Potency was “inactive”.
`CCOc1ccc(OCC)c(NC(=O)C2CCN(S(=O)(=O)c3c(C)noc3C)CC2)c1` was tested, and the Potency was “inactive”.
For `O=C1CC2(CCCCC2)Oc2ccc(OCC(=O)N3CCOCC3)cc21`, the Potency was “inactive”.
In the case of `O=C(CN1C(=O)COc2ccccc21)Nc1ccc(F)cc1`, the Potency is reported as 3.98 µM [single pt active] (active).
`O=C(CSc1nc2cc3c(cc2c(=O)n1CCC1=CCCCC1)OCO3)NCc1ccco1` was tested, and the Potency was 12.6 µM (active).
`COc1cc(C2C(C(=O)Nc3ccccc3OC)=C(C)Nc3ncnn32)ccc1O` (stereo not given) was tested, and the Potency was 3.98 µM [single pt active] (active).
In the case of `CCOC(=O)c1sc(=S)n2c1[nH]c(=O)c1ccc(C(=O)OC)cc12`, the Potency is reported as 12.6 µM (active).
With `COc1cccc(NC(=O)CN(C)S(=O)(=O)c2ccc(C)cc2)c1` the Potency was “inactive”.
`O=CN1CCN(C2CC(=O)N(c3ccc4c(c3)OCO4)C2=O)CC1` (stereo not given) was tested, and the Potency was “inactive”.
In the case of `COc1ccc(C2CC(c3ccc(C)cc3)Nc3ncnn32)cc1` (stereo not given), the Potency is reported as “inactive”.
With `Cc1nc(C)c(C(=O)Nc2cccc(C)c2C)o1` the Potency was 3.98 µM [single pt active] (active).
`CC(C)C[C@@H](CC(=O)N[C@@H](CCC(=O)O)CC(=O)O)NC(=O)[C@@H]1CCCC[C@H]1NC(=O)C[C@@H](NC(=O)C[C@H](Cc1c[nH]c2ccccc12)NC(=O)[C@@H]1CCCC[C@H]1N)C(C)C` was tested, and the Potency was “inactive”.
For `CC(Sc1sc(=S)sc1SC(C)C(=O)O)C(=O)O` (stereo not given), the Potency was “inactive”.
In the case of `COC(=O)c1sc(NC(=O)c2ccc(OC)cc2OC)nc1C`, the Potency is reported as “inactive”.
For `CCOC(=O)NCc1ccc2c(c1)OCO2`, the Potency was “inactive”.
`CCOc1ccc(CN(Cc2ccco2)C(c2cccs2)c2nnnn2C(C)(C)C)cc1` (stereo not given) was tested, and the Potency was “inactive”.
With `C[N+]1(C)C2CC(OC(=O)C(CO)c3ccccc3)CC1[C@@H]1O[C@H]21` (stereo not given in full) the Potency was “inactive”.
For `COc1cccc(-c2nn(C)c3sc(C(=O)N4CCN(c5ccccc5)CC4)cc23)c1`, the Potency was “inactive”.
With `O=C(CN1C(=O)C2C3C=CC(C3)C2C1=O)NCCc1ccccc1Cl` (stereo not given) the Potency was “inactive”.
`Clc1ccc(C2CC(c3cccs3)n3ncnc3N2)cc1Cl` (stereo not given) was tested, and the Potency was “inactive”.
In the case of `CN1CCC2(CC1)NC(=O)NC2=O`, the Potency is reported as “inactive”.
`O=C(COC(=O)c1ccccc1C(=O)c1ccccc1)c1ccco1` was tested, and the Potency was “inactive”.
`Nc1c(C(=O)NCc2ccccc2)nnn1Cc1cccc(Cl)c1` was tested, and the Potency was “inactive”.
In the case of `Cc1ccc(C(=O)OCC(=O)NCc2ccc3c(c2)OCO3)s1`, the Potency is reported as “inactive”.
For `C=CCn1c(C)cc(C(=O)CN2C(=O)c3ccccc3C2=O)c1C`, the Potency was “inactive”.
For `Cc1cc(N2C(=O)C(=O)/C(=C(/O)c3ccc(Cl)cc3)C2c2cccc(Br)c2)no1` (stereo not given), the Potency was “inactive”.
In the case of `COc1ccc(-c2nc(CS(=O)CC(=O)NCc3ccccn3)c(C)o2)cc1` (stereo not given), the Potency is reported as 1.26 µM [single pt active] (active).
`Cc1ccc(-c2nc(CS(=O)CC(=O)NC3CCCC3)c(C)o2)cc1` (stereo not given) was tested, and the Potency was 3.98 µM [single pt active] (active).
With `CC1CCN(c2oc(-c3ccccc3F)nc2C#N)CC1` the Potency was “inactive”.
For `O=C(NCCc1ccccn1)c1ccc(COc2ccccc2)o1`, the Potency was “inactive”.
`O=C(NCc1ccco1)c1nc2ncccn2n1` was tested, and the Potency was “inactive”.
In the case of `CCN(CC)C(=O)CSc1nnc(-c2cccc(OC)c2)o1`, the Potency is reported as “inactive”.
In the case of `CC1CCCC(C)N1CCCNC(=O)c1cc2c(=O)n(C)c3ccccc3c2n1C` (stereo not given), the Potency is reported as 3.16 µM [single pt active] (active).
For `Cc1noc(C)c1C(=O)NC(C)c1ccc2c(c1)OCO2` (stereo not given), the Potency was “inactive”.
With `CC1(C)C(=O)Nc2ccccc2N1C(=O)COC(=O)Cn1cnc2ccccc2c1=O` the Potency was “inactive”.
In the case of `COc1ccc(C(CNC(=O)c2cccnc2SC)N2CCOCC2)cc1` (stereo not given), the Potency is reported as “inactive”.
In the case of `CCOC(=O)N1CCN(C(=O)c2cc3c(-c4ccc(Cl)cc4)nn(C)c3s2)CC1`, the Potency is reported as 2.51 µM [single pt active] (active).
In the case of `CCn1cc(C(=O)NC2CCCCCC2)c(=O)c2cc(S(=O)(=O)N3CCCCC3)ccc21`, the Potency is reported as 3.98 µM [single pt active] (active).
In the case of `CC(=O)c1c(O)c(C)c(O)c(Cc2c(O)c3c(c(C(=O)/C=C\c4ccccc4)c2O)OC(C)(C)C=C3)c1O`, the Potency is reported as 12.6 µM (active).
For `Cc1ccc(NC(=O)C2CCCN(S(=O)(=O)c3c(C)noc3C)C2)c(C)c1` (stereo not given), the Potency was “inactive”.
In the case of `O=C(Nc1nncs1)c1ccccc1NS(=O)(=O)c1cccs1`, the Potency is reported as “inactive”.
In the case of `COc1cc(C[C@H](C)N)c(OC)cc1I`, the Potency is reported as “inactive”.
For `C=CCNC(=O)C1CC=CCC1C(=O)O` (stereo not given), the Potency was “inactive”.
